PubChem BioAssay AID1159580 (chemical genetic matrix, 2015)
“And” between values parts separate entries of the source, which are not always exact repeats. Equal entries are not always repeated. About 2,000 (36%) of roughly 5,500 compounds were called active. About 18% were inconclusive and are not listed. No stated cut-off is given here; in the data, active means normalized growth mostly below about 0.91 (no sharp cut-off); inconclusive means no clear call, values can overlap the other calls; inactive means mostly above about 0.92. This is one part of the list.

Experiment: chemical genetic growth profiling, strain panel (AID 1159580);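 further: tested at 20 µM; growth read once vehicle control cultures reached saturation at 30 °C; 1 = growth at the plate median or of vehicle wells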
Details: S. cerevisiae deletion strains, growth OD

Measured: normalized growth

CC(C)c1c(O)ccc2c1CCC1C(C)(C)CCC[C@]21C (stereo partly specified)
inactive: locus YCL069W, strain vba3, stronger effect = lower value 0.932 | locus YDL005C, strain med2, stronger effect = lower value 0.961 | locus YDR001C, strain nth1, stronger effect = lower value 1 | locus YDR334W, strain swr1, stronger effect = lower value 0.974 | locus YEL037C, strain rad23, stronger effect = lower value 0.991 | locus YER111C, strain swi4, stronger effect = lower value 0.971 | locus YER155C, strain BEM2 (second series), stronger effect = lower value 0.925 | locus YFR010W, strain ubp6, stronger effect = lower value 0.929 | locus YGL173C, strain kem1, stronger effect = lower value 0.947 | locus YJL092W, strain hpr5, stronger effect = lower value 0.926 | locus YJL115W, strain asf1, stronger effect = lower value 1.02 | locus YJL154C, strain vps35, stronger effect = lower value 1.01
active: locus YAL013W, strain DEP1, stronger effect = lower value 0.063 | locus YAL021C, strain ccr4, stronger effect = lower value 0.888 | locus YAL026C, strain drs2, stronger effect = lower value 0.451 | locus YAL030W, strain snc1, stronger effect = lower value 0.319 | locus YBL061C, strain skt5, stronger effect = lower value 0.329 | locus YBR009C, strain hhf1, stronger effect = lower value 0.182 | locus YBR021W, strain FUR4, stronger effect = lower value 0.517 | locus YBR023C, strain chs3, stronger effect = lower value 0.43 | locus YBR171W, strain sec66, stronger effect = lower value 0.606 | locus YBR229C, strain ROT2, stronger effect = lower value 0.245 | locus YBR231C, strain swc5, stronger effect = lower value 0.258 | locus YBR279W, strain paf1, stronger effect = lower value 0.769 | locus YCL011C, strain gbp2, stronger effect = lower value 0.365 | locus YCL016C, strain dcc1, stronger effect = lower value 0.353 | locus YCL029C, strain bik1, stronger effect = lower value 0.29 | locus YCR088W, strain abp1, stronger effect = lower value 0.848 | locus YDL035C, strain GPR1, stronger effect = lower value 0.118 | locus YDL040C, strain nat1, stronger effect = lower value 0.749 | locus YDL074C, strain BRE1, stronger effect = lower value 0.111 | locus YDL101C, strain DUN1, stronger effect = lower value 0.185 | locus YDL134C, strain PPH21, stronger effect = lower value 0.0876 | locus YDL185W, strain tfp1, stronger effect = lower value 0.135 | locus YDL192W, strain arf1, stronger effect = lower value 0.139 | locus YDR069C, strain doa4, stronger effect = lower value 0.842 | locus YDR101C, strain arx1, stronger effect = lower value 0.43 | locus YDR137W, strain rgp1, stronger effect = lower value 0.134 | locus YDR150W, strain NUM1, stronger effect = lower value 0.399 | locus YDR159W, strain sac3, stronger effect = lower value 0.304 | locus YDR162C, strain NBP2, stronger effect = lower value 0.0592 | locus YDR195W, strain ref2 0.163 | locus YDR297W, strain sur2, stronger effect = lower value 0.353 | locus YDR318W, strain mcm21, stronger effect = lower value 0.182 | locus YDR335W, strain msn5, stronger effect = lower value 0.863 | locus YDR388W, stronger effect = lower value 0.38 | locus YDR392W, strain spt3, stronger effect = lower value 0.141 | locus YDR502C, strain sam2, stronger effect = lower value 0.185 | locus YEL003W, strain gim4, stronger effect = lower value 0.543 | locus YEL061C, strain CIN8 (second series), stronger effect = lower value 0.667 | locus YER015W, strain faa2, stronger effect = lower value 0.548 | locus YER016W, strain bim1, stronger effect = lower value 0.302 | locus YER110C, stronger effect = lower value 0.713 | locus YER155C, strain BEM2, stronger effect = lower value 0.0776 | locus YER167W, strain BCK2, stronger effect = lower value 0.0994 | locus YGL078C, strain dbp3, stronger effect = lower value 0.835 | locus YGL086W, strain mad1, stronger effect = lower value 0.135 | locus YGL167C, strain pmr1, stronger effect = lower value 0.248 | locus YGL227W, strain vid30, stronger effect = lower value 0.691 | locus YGL240W, strain doc1, stronger effect = lower value 0.822 | locus YGL248W, strain PDE1, stronger effect = lower value 0.113 | locus YGL253W, strain hxk2, stronger effect = lower value 0.67 | locus YGR135W, strain pre9, stronger effect = lower value 0.373 | locus YGR252W, strain gcn5, stronger effect = lower value 0.212 | locus YHR013C, strain ard1, stronger effect = lower value 0.548 | locus YHR027C, strain rpn1, stronger effect = lower value 0.527 | locus YHR030C, strain SLT2, stronger effect = lower value 0.06 and 0.129 | locus YHR079C, strain IRE1 (second series), stronger effect = lower value 0.335 | locus YHR079C, strain IRE1, stronger effect = lower value 0.215 | locus YHR094C, strain hxt1, stronger effect = lower value 0.272 | locus YHR129C, strain ARP1, stronger effect = lower value 0.0824 | locus YHR142W, strain chs7, stronger effect = lower value 0.682 | locus YHR200W, strain rpn10, stronger effect = lower value 0.309 | locus YIL066C, strain RNR3, stronger effect = lower value 0.111 | locus YIL073C, strain SPO22, stronger effect = lower value 0.181 | locus YIL125W, strain kgd1, stronger effect = lower value 0.395 | locus YIR030C, strain dcg1, stronger effect = lower value 0.292 | locus YJL095W, strain BCK1 (second series), stronger effect = lower value 0.103 | locus YJL095W, strain BCK1, stronger effect = lower value 0.0705 and 0.204 | locus YJL129C, strain trk1, stronger effect = lower value 0.259 | locus YJL134W, strain LCB3, stronger effect = lower value 0.373 | locus YJL164C, strain tpk1, stronger effect = lower value 0.197 | locus YJL166W, strain qcr8, stronger effect = lower value 0.32 | locus YJL168C, strain set2, stronger effect = lower value 0.725 | locus YJL187C, strain SWE1 (second series), stronger effect = lower value 0.117 | locus YJL187C, strain SWE1, stronger effect = lower value 0.403
